Reference: PubChem BioAssay (NCATS)
Inconclusive results are not listed. Unless noted, the call rests on the fitted dose curve; in most records, active means well fitted curve in either direction with a large enough effect (not every such curve was filed as active); inconclusive means small, poorly fitted or top-dose-only effect, or another doubt; inactive means flat fitted curve, though single readings scatter.

Assays:
[1] = AP1 Signaling Pathway (AID 357); settings: ME-180 AP-1-bla reporter, EGF-induced, beta-lactamase ratio, 5 h; at 17.2 µM (top of the series) unless noted;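 further: ME-180 reporter cells stimulated with EGF at its EC50 level; on the % scale 0 is the no-effect control and ±100 the full control effect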
Method in brief: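 Read-out was the 460nm/530nm emission ratio (excitation 405nm) after CCF4 loading for 2.5 hours at room temperature. Cells carried an AP-1-driven beta-lactamase reporter, were stimulated with EC50 EGF plus compound for 5 hours, and AC50 values came from titrations.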

[2] = NFAT Signaling Pathway (AID 444); settings: Jurkat NFAT-bla M1, carbachol, beta-lactamase ratio, 5 h; at 17.2 µM (top of the series) unless noted;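 further: carbachol stimulus at about its EC50 of 1 µM final; on the % scale 0 is the no-effect control and ±100 the full control effect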
Method in brief: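 Read-out: CCF4 FRET ratio (460 nm/530 nm) after 1 h RT dye loading, used for %activity and AC50 from titration series. Cells: Jurkat NFAT-β-lactamase/M1 line, treated with compound plus 1 uM carbachol for 5 h, 37 °C.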

[3] = Stat Signaling Pathway (AID 446); settings: ME-180 SIE beta-lactamase reporter, IL-6 stimulated, 5 h; at 17.2 µM (top of the series) unless noted;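 further: ME-180 cervical cancer cells given 40 pM IL-6 alongside compound; SIE-controlled beta-lactamase reporter measured as 460/530 nm FRET emission ratio; on the % scale 0 is the no-effect control and ±100 the full control effect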
Method in brief: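 Reporter line: ME-180 cervical carcinoma, SIE-beta-lactamase. Treatment: compound with 40 pM IL-6, 5 hrs, 37 C, in low-serum OPTI-MEM with 10 mM HEPES pH 7.3. Detection: 460/530 nm fluorescence.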

[4] = target: Glucocorticoid receptor (Homo sapiens) (UniProt P04150); experiment: GR-GFP Redistribution (AID 450;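 active means compounds whose dose series gives a full or clear partial fitted curve of increased nuclear translocation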; further: potency means the concentration at half of the fitted maximal effect)
Chain of Glucocorticoid receptor (Homo sapiens) (P04150 whole entry, looked up): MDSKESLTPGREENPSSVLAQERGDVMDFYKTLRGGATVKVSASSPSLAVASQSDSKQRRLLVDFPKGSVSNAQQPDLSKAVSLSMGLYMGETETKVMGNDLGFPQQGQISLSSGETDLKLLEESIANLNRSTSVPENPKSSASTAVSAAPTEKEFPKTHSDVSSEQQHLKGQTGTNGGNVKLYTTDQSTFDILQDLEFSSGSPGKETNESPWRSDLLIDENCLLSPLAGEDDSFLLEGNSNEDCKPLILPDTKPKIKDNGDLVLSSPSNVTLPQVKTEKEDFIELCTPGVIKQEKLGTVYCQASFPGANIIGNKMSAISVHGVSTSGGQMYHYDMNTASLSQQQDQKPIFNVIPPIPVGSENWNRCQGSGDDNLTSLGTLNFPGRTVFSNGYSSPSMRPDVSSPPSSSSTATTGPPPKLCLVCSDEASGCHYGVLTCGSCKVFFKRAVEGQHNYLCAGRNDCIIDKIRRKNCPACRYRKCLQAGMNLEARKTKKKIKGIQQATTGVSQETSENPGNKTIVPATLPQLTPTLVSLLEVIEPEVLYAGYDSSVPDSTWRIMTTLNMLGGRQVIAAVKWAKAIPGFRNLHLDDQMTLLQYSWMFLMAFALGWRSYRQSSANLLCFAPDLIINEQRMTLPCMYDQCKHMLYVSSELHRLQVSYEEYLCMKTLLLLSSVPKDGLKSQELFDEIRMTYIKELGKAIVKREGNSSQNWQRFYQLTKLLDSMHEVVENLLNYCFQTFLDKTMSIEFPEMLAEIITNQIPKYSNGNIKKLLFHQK

COC(=O)C(NC(=O)c1ccccc1)(Nc1nccs1)C(F)(F)F (centres undefined)
inactive: activity change, negative = inhibition [1] 6.27% | activity change, negative = inhibition [2] 2.67% | activity, negative = inhibition [3] 5.62% | Potency [4] > 20.6 µM

CCCCOc1ccc(C(=O)Nn2cnnc2)cc1
inactive: activity change, negative = inhibition [1] 15.5% | activity change, negative = inhibition [2] 4.61% | activity, negative = inhibition [3] 8.41% | Potency [4] > 20.6 µM

CCCCSc1nnc(-c2ccc(NC(C)=O)cc2)n1C
inactive: activity change, negative = inhibition [1] -14.2% | activity change, negative = inhibition [2] 12.4% | activity, negative = inhibition [3] 0.987% | Potency [4] > 20.6 µM

O=c1[nH]nc2n1CCCCC2
inactive: activity change, negative = inhibition [1] 13.2% | activity change, negative = inhibition [2] 9.36% | activity, negative = inhibition [3] 7.42% | Potency [4] > 20.6 µM

COc1ccc(N2CC(=O)N(c3ccc(OC)c(OC)c3)CC2=O)cc1OC
inactive: activity change, negative = inhibition [1] 22.8% | activity change, negative = inhibition [2] 5.84% | activity, negative = inhibition [3] 1.83% | Potency [4] > 20.6 µM

CC(=O)c1c(N)nc2n(c1=O)CCCCC2
inactive: activity change, negative = inhibition [1] -12.6% | activity change, negative = inhibition [2] -9.74% | activity, negative = inhibition [3] 9.48% | Potency [4] > 20.6 µM

CCOC(=O)c1c(CN2CCCCC2)oc2ccc(OC)cc12
inactive: activity change, negative = inhibition [1] 21.2% | activity change, negative = inhibition [2] 14.1% | activity, negative = inhibition [3] 0.706% | Potency [4] > 20.6 µM

COc1cc(-c2cc(C(F)(F)F)n3ncc(C(=O)O)c3n2)cc(OC)c1OC
inactive: activity change, negative = inhibition [1] 3.69% | activity change, negative = inhibition [2] 3.34% | activity, negative = inhibition [3] 1.42% | Potency [4] > 20.6 µM

CCCOc1cccc(C2/C(=C(/O)c3ccccc3)C(=O)C(=O)N2CCN(C)C)c1 (centres undefined)
inactive: activity change, negative = inhibition [1] 5.11% | activity change, negative = inhibition [2] 24.1% | activity, negative = inhibition [3] 0.936% | Potency [4] > 20.6 µM

CC(NC(=O)Nc1cccnc1)(C(F)(F)F)C(F)(F)F
inactive: activity change, negative = inhibition [1] -12.1% | activity change, negative = inhibition [2] -11.5% | activity, negative = inhibition [3] -3.14% | Potency [4] > 20.6 µM

CC1=C(C(=O)Nc2ccccc2)C(c2ccncc2)C(C#N)=C(SCC(=O)NC(C)C)N1 (centres undefined)
inactive: activity change, negative = inhibition [1] -5.76% | activity change, negative = inhibition [2] 1.05% | activity, negative = inhibition [3] -4.3% | Potency [4] > 20.6 µM

COc1ccc(Oc2nc3c(c(=O)n(C)c(=O)n3C)n2Cc2cccc(OC)c2)cc1
inactive: activity change, negative = inhibition [1] -6% | activity change, negative = inhibition [2] -3.53% | activity, negative = inhibition [3] -2.94% | Potency [4] > 20.6 µM

COc1ccc(N2C(=O)CN=C2Nc2nc(C)cc(C)n2)cc1
inactive: activity change, negative = inhibition [1] 8.39% | activity change, negative = inhibition [2] -10% | activity, negative = inhibition [3] 4.62% | Potency [4] > 20.6 µM

C=CCc1c(C)nc(SCCC)[nH]c1=O
inactive: activity change, negative = inhibition [1] 2.81% | activity change, negative = inhibition [2] -9.46% | activity, negative = inhibition [3] -7.18% | Potency [4] > 20.6 µM

CC/C(C)=C1\SC(N2CCN(C(C)=O)CC2)=NC1=O
inactive: activity change, negative = inhibition [1] 2% | activity change, negative = inhibition [2] 5.99% | activity, negative = inhibition [3] 8.03% | Potency [4] > 20.6 µM

CN(C1CCS(=O)(=O)C1)S(=O)(=O)c1cccc2nsnc12 (centres undefined)
inactive: activity change, negative = inhibition [1] -3.76% | activity change, negative = inhibition [2] 18.9% | activity, negative = inhibition [3] 1.43% | Potency [4] > 20.6 µM

CSc1nc(Oc2ccc(=O)[nH]n2)nc(N(C)C)n1
inactive: activity change, negative = inhibition [1] 0.488% | activity change, negative = inhibition [2] -5.44% | activity, negative = inhibition [3] 3.84% | Potency [4] > 20.6 µM

c1ccc(Cc2nnc3n2CCCCC3)cc1
inactive: activity change, negative = inhibition [1] -5.05% | activity change, negative = inhibition [2] -13.9% | activity, negative = inhibition [3] 5.83% | Potency [4] > 20.6 µM

CCC(=O)Nc1ccc(-c2nnc(SCC(=O)NCC3CCCO3)n2C)cc1 (centres undefined)
inactive: activity change, negative = inhibition [1] -2.29% | activity change, negative = inhibition [2] -1.98% | activity, negative = inhibition [3] 1.52% | Potency [4] > 20.6 µM

COc1ccc(/C(O)=C2/C(=O)C(=O)N(CCN3CCOCC3)C2c2ccccn2)cc1OC (centres undefined)
inactive: activity change, negative = inhibition [1] 3.25% | activity change, negative = inhibition [2] -11% | activity, negative = inhibition [3] -5.39% | Potency [4] > 20.6 µM

COC(=O)C1C(=O)NCC1c1ccccc1 (centres undefined)
inactive: activity change, negative = inhibition [1] 9.38% | activity change, negative = inhibition [2] -1.78% | activity, negative = inhibition [3] 7.06% | Potency [4] > 20.6 µM

Cc1cc(=O)oc(C)c1C(=O)NCCC1=CCCCC1
inactive: activity change, negative = inhibition [1] 12.2% | activity change, negative = inhibition [2] -27.5% | activity, negative = inhibition [3] 2.06% | Potency [4] > 20.6 µM

CC(=O)O[C@@]12CO[C@@H]1C[C@H](O)[C@@]1(C)C(=O)[C@H](O)C3=C(C)[C@@H](OC(=O)[C@H](O)[C@@H](NC(=O)OC(C)(C)C)c4ccccc4)C[C@](O)([C@@H](OC(=O)c4ccccc4)[C@H]21)C3(C)C
inactive: activity change, negative = inhibition [1] -3.46% | activity change, negative = inhibition [2] 29.1% | activity, negative = inhibition [3] -5.76% | Potency [4] > 20.6 µM

COCCNc1oc(-c2ccc(C)cc2)nc1C#N
inactive: activity change, negative = inhibition [1] -6.25% | activity change, negative = inhibition [2] 1.1% | activity, negative = inhibition [3] 0.279% | Potency [4] > 20.6 µM

COc1ccccc1C(=O)N1CCCC1(C#N)c1ccccc1 (centres undefined)
inactive: activity change, negative = inhibition [1] -10.1% | activity change, negative = inhibition [2] -0.126% | activity, negative = inhibition [3] -2.09% | Potency [4] > 20.6 µM

CC(C)c1nc2n[nH]c(N)c2c2c1CCCC2
inactive: activity change, negative = inhibition [1] -8.5% | activity change, negative = inhibition [2] 6.42% | activity, negative = inhibition [3] -2.14% | Potency [4] > 20.6 µM
